Parameters in all cases: scale not given: direction of the effect not stated beside the values
Experiment [1] addresses Protein translocase subunit SecA (Escherichia coli (strain K12)) (UniProt P10408). The experiment can be described thus: Assay to Identify E. coli SecA ATPase Inhibitors. The experiment is classed as functional. Particulars: 30 µM.
Experiment [2] concerns the target T1, Ubiquitin-activating enzyme e1, putative (Leishmania donovani (strain BPK282A1)) (UniProt E9BSI1).
T1 sequence (whole entry): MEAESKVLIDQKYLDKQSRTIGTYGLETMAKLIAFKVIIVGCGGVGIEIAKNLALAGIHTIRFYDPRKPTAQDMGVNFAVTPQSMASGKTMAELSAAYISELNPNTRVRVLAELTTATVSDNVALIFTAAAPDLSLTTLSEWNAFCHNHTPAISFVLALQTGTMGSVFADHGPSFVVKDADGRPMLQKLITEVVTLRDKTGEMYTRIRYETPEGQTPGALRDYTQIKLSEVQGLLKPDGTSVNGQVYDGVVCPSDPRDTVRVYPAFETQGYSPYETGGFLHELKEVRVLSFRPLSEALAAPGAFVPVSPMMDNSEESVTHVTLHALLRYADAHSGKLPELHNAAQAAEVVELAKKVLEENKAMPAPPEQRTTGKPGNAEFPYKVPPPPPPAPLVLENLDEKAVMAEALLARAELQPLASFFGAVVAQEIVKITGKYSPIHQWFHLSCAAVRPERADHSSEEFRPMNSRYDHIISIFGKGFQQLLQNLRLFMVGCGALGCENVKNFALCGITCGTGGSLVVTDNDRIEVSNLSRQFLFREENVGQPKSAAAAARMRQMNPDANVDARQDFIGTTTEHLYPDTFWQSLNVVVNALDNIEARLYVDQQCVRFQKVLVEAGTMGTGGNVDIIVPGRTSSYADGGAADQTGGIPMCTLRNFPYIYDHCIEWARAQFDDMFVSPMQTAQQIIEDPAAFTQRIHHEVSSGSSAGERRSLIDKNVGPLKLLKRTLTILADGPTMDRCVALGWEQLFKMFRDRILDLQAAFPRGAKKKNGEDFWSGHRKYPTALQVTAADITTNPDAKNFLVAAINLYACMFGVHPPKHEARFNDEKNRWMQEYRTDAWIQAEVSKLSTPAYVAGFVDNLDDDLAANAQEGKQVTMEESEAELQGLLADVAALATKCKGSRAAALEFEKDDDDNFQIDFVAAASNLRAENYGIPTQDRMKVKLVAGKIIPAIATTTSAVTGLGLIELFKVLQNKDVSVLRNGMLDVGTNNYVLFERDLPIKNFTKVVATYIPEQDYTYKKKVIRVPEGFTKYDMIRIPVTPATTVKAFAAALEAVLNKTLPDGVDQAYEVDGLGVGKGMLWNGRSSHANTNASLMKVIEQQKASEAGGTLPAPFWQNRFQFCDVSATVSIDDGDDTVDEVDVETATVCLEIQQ
Briefly: Leishmania donovani Ubiquitin Activating Enzyme (LdE1). The experiment is classed as functional. As to conditions: 30 µM.

For experiment [3], the target named is Sialic acid-binding Ig-like lectin 9 (Homo sapiens) (UniProt Q9Y336). The experiment can be described thus: Hs-Siglec9 ALPHAscreen SOP 20170721. Particulars: 10 µM. (In Alpha technology, singlet oxygen from a donor bead excites a nearby acceptor bead.)
A further experiment has as its system Trypanosoma cruzi. Briefly: Trypanosoma cruzi phosphomannomutase and mannose-1-phosphate guanylyltransferase assay. The experiment is classed as functional. As to conditions: 10 µM.
Experiment [4] addresses T2, Arginase-2, mitochondrial (Homo sapiens) (UniProt P78540).
T2 sequence (whole entry): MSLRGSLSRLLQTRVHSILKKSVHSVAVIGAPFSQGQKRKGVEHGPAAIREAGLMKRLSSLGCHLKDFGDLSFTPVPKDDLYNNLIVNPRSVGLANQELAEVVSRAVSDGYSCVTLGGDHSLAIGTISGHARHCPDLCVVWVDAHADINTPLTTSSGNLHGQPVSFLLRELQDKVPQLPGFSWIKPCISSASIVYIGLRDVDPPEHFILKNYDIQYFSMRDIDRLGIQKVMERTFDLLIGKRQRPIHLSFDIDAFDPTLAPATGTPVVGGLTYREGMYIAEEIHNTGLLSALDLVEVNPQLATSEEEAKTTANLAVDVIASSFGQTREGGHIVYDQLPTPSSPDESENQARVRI
The experiment can be described thus: in vitro enzyme assay to detect the production of urea directly proportional to the activity of Arginase II. Also: in the data most compounds retested in dose-response had high values. The experiment is classed as functional. Particulars: 33.3 µM.

Experiment [5] concerns the target T3, Proteasome subunit beta (Trypanosoma cruzi) (UniProt O96673).
T3 sequence (whole entry): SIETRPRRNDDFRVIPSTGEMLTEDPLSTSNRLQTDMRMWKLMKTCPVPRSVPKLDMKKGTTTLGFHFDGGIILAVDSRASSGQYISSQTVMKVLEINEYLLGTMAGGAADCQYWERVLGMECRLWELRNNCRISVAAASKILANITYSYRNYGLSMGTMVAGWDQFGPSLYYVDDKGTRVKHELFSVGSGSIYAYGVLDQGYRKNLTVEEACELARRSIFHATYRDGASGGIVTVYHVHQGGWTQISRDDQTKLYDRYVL
The experiment can be described thus: Trypanosoma cruzi proteasome chymotrypsin-like activity (TcProtChymo) assay. Also: in the data most compounds retested in dose-response had high values. The experiment is classed as functional. As to conditions: 9.37 µM.

For the next experiment, the species on record is Homo sapiens. The experiment can be described thus: To identify inhibition of the IFN signalling (Jak-Stat) pathway via expression of an eGFP reporter gene under the control of an IFN-stimulated response element (ISRE) containing MxA promoter. The experiment is classed as functional. Particulars: 30 µM.
The target in experiment [6] is T4, Tyrosyl-tRNA synthetase, putative (Trypanosoma cruzi (strain CL Brener)) (UniProt Q4DSP6).
T4 sequence (whole entry): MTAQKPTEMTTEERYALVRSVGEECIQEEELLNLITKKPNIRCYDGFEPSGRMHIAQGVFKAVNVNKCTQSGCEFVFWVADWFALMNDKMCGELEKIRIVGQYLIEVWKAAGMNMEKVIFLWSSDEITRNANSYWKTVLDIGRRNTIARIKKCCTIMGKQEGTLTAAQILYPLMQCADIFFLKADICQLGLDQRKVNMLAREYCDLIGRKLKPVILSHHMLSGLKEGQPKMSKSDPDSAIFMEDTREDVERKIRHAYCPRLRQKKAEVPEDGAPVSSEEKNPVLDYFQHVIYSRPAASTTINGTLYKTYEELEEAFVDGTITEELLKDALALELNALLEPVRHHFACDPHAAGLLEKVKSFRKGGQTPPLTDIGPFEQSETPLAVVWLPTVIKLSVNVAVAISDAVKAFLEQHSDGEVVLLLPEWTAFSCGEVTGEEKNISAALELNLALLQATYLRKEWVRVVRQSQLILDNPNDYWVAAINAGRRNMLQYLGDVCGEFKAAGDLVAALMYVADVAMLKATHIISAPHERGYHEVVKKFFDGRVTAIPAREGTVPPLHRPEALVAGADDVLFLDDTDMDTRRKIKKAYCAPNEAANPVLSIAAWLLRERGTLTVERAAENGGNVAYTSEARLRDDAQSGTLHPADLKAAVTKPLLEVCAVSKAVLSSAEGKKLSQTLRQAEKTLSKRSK
The experiment can be described thus: Trypanosoma cruzi tyrosyl tRNA synthetase (TcYRS) _High Tyrosine SOP. Also: in the data most compounds retested in dose-response had high values. The experiment is classed as functional. As to conditions: 30 µM.

Experiment [7] deals with T4, Tyrosyl-tRNA synthetase, putative (Trypanosoma cruzi (strain CL Brener)). Briefly: Trypanosoma cruzi tyrosyl tRNA synthetase (TcYRS) SOP. The experiment is classed as functional. Particulars: 30 µM.
Experiment [8] addresses Chromo domain-containing protein 1 (Saccharomyces cerevisiae (strain ATCC 204508 / S288c) (Baker's yeast)) (UniProt P32657). The experiment can be described thus: ScCHD-1 Enzyme Inhibition Assay. Also: in the data most compounds retested in dose-response had high values. The experiment is classed as functional. Particulars: 30 µM.

For some of these results: Results with a measured potency or affinity are listed apart.

Sequence of Protein translocase subunit SecA (Escherichia coli (strain K12)) (P10408 whole entry): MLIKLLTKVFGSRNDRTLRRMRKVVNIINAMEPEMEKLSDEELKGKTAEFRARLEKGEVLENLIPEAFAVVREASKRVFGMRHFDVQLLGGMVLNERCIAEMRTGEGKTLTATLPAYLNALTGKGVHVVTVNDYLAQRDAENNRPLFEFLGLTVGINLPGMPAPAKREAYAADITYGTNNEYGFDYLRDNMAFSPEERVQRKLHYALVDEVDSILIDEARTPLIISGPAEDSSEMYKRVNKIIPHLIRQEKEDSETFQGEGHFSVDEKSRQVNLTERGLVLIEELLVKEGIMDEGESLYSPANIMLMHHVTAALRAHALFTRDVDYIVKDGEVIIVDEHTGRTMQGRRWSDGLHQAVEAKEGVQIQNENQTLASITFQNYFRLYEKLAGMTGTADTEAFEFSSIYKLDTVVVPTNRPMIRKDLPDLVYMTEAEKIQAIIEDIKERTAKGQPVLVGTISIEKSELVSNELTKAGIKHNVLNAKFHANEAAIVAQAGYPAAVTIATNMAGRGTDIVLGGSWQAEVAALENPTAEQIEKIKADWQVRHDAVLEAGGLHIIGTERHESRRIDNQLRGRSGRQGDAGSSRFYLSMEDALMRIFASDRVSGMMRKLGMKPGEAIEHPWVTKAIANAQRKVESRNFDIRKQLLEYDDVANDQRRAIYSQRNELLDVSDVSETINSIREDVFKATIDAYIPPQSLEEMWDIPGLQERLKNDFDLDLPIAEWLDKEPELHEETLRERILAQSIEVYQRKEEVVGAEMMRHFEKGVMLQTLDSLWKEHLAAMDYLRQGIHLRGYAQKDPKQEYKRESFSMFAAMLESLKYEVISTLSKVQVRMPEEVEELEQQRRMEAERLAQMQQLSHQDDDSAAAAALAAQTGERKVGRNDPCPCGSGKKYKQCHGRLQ
Sequence of Sialic acid-binding Ig-like lectin 9 (Homo sapiens) (Q9Y336 whole entry): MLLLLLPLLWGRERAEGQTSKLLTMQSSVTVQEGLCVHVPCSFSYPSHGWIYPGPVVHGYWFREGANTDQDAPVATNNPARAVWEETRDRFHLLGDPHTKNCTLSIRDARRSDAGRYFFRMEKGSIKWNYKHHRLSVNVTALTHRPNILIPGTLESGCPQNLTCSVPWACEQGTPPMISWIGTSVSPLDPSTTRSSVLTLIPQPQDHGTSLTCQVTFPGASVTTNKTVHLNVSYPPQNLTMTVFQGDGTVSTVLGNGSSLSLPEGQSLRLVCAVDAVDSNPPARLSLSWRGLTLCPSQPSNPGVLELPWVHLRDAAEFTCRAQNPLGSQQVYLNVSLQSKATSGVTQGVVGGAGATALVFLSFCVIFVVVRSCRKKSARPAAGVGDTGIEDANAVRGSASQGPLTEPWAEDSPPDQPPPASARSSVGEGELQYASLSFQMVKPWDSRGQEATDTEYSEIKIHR
Sequence of Chromo domain-containing protein 1 (Saccharomyces cerevisiae (strain ATCC 204508 / S288c) (Baker's yeast)) (P32657 whole entry, the tested form may be a part): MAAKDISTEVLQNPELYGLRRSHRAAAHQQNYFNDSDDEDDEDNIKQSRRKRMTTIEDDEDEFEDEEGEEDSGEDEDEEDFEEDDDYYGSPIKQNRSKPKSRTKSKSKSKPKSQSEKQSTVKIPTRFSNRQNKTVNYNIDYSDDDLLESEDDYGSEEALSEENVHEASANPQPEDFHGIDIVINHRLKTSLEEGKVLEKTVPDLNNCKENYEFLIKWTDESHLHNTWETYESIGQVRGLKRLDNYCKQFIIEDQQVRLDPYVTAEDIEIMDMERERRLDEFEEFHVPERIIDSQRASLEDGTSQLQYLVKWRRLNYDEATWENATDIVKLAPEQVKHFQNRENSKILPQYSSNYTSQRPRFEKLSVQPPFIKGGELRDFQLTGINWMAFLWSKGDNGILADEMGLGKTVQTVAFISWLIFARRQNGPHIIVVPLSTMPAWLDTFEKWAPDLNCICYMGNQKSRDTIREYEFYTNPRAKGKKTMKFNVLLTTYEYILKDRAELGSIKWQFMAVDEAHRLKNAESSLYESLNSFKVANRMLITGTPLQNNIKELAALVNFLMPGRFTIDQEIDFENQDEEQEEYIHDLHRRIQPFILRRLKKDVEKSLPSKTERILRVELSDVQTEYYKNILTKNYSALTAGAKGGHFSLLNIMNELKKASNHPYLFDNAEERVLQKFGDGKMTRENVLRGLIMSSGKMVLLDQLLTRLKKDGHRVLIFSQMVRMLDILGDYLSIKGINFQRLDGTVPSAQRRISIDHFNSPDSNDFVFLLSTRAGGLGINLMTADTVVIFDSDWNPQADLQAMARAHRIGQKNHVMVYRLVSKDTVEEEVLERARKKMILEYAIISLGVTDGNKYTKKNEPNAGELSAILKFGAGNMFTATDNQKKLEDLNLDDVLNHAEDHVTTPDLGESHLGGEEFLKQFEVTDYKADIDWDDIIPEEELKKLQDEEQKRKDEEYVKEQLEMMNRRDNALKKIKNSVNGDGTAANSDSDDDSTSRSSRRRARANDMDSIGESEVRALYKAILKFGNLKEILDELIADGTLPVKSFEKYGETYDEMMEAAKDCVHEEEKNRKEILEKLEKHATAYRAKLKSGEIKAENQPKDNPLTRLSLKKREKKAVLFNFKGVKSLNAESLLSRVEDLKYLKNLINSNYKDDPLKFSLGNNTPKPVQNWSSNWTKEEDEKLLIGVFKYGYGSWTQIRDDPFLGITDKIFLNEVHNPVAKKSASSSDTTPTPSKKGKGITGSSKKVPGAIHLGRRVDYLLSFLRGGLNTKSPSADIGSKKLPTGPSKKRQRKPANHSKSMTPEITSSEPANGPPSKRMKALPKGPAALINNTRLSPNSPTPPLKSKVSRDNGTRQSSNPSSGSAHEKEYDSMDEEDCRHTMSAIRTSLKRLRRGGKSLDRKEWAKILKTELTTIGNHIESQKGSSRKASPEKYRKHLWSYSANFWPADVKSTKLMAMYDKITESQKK

Consider `COCCNC(=O)Nc1ccc(F)c(C(N)=O)c1`, for which the Percent Effect was 2.83% in experiment [1]; 15.6% in experiment [2]; -5.71% in experiment [3]; -5.04% with Trypanosoma cruzi; 0.615% in [4]; 8.42% in [5]. In addition, the Percent Effect in the experiment listed under Homo sapiens is 8.95%; in [6] it was 9.8%; in experiment [7], 16.5%; in experiment [8] it was -12.2%.

Consider `Cc1ccc(CCN2CCC(N(C)Cc3noc(C4CC4)n3)C2)cc1` (stereo not given), for which the Percent Effect was -0.729% in [1]; 10.3% in [2]; -7.58% in [3]; 0.0939% in the experiment on Trypanosoma cruzi; 3.69% in [4]; 11.7% in experiment [5]. For the same molecule, the Percent Effect in the experiment filed under Homo sapiens was -3.17%; in [6] it was 5.26%; in [7], 8.43%; in [8], -4.27%.

Turning to `CCn1nc2c(cc1=O)CN(Cc1nc(CCOC)no1)CC2`, the Percent Effect in experiment [1] was -2.71%; in experiment [2], 5.13%; in experiment [3], -1.28%; with Trypanosoma cruzi it was 4.6%; in [4], 9.43%; in experiment [5], 0.427%. Also, the Percent Effect in the experiment filed under Homo sapiens is 4.98%; in experiment [6], 0.478%; in experiment [7], 8.43%; in [8], -3.33%.

For `COc1cccc(OCC2CCCN(C(C)=O)C2)c1` (stereo not given), the Percent Effect in experiment [1] was -1.78%; in [2] it was 14.7%; in experiment [3], -3.67%; with Trypanosoma cruzi, -0.395%; in experiment [4] it was -3.1%; in experiment [5], 25.4%. The Percent Effect is 8.14% in the experiment filed under Homo sapiens, 2.12% in experiment [6], 15% in [7] and -24.1% in experiment [8].

In the case of `O=C(NCCCn1ccnc1)N1CCN(c2cccs2)CC1`, the Percent Effect in experiment [1] is -5.79%; in experiment [2], -10.4%; in [3] it was 7.23%; with Trypanosoma cruzi it was 2.42%; in experiment [4] it was -9.22%; in experiment [5] it was 12.8%. For the same molecule, the Percent Effect in the experiment filed under Homo sapiens is -11.9%; in experiment [6] it was 28.4%; in experiment [7] it was 11.8%; in experiment [8] it was 0.725%.

Consider `CC1CN(CC(=O)NC2CCCC2)CCN1c1ccc2nncn2n1` (stereo not given), for which the Percent Effect is -1.74% in [1]; 12.8% in experiment [2]; 1.41% in experiment [3]; 0.0939% in the experiment with Trypanosoma cruzi; 4.1% in experiment [4]; 15.8% in [5]. Moreover, the Percent Effect in the experiment listed under Homo sapiens was 12.2%; in experiment [6] it was 7.18%; in [7], 20.5%; in experiment [8], -1.24%.

Turning to `CN1[C@H](Cn2cccn2)C[C@@H]2CN(C(=O)Cc3cccs3)CC[C@@H]21`, the Percent Effect in [1] is -4.49%; in experiment [2], 11.7%; in experiment [3] it was -0.662%; with Trypanosoma cruzi, -3.56%; in experiment [4], -1.83%; in experiment [5], 9.53%. In addition, the Percent Effect in the experiment filed under Homo sapiens was 18.5%; in [6], 6.76%; in experiment [7] it was 0%; in experiment [8] it was -10.4%.

For `Cc1n[nH]c(C)c1C1COCCN1C(=O)c1cc(Cl)c[nH]1` (stereo not given), the Percent Effect in experiment [1] was -1.38%; in experiment [2] it was 2.56%; in [3], 3.4%; with Trypanosoma cruzi, -3.47%; in experiment [4], 9.02%; in [5], -1.96%. For the same molecule, the Percent Effect was 15% in the experiment filed under Homo sapiens, -2.39% in experiment [6], 1.21% in experiment [7] and 2.03% in experiment [8].

On to `CC(C)c1nn(C)c(N2CCOCC2)c1CNCCS(C)(=O)=O`, for which the Percent Effect in experiment [1] is -1.81%; in [2], 0%; in experiment [3], 0.36%; in the experiment with Trypanosoma cruzi, 1.22%; in experiment [4], 4.92%; in [5] it was -0.427%. The Percent Effect is -17% in the experiment listed under Homo sapiens, 0.478% in experiment [6], 1.21% in experiment [7] and 1.65% in experiment [8].

Consider `COc1cc(CNC(=O)C2CC(=O)N(C(C)C)C2)ccn1` (stereo not given), for which the Percent Effect in [1] is -1.79%; in [2], 10.3%; in [3], -1.27%; in the experiment on Trypanosoma cruzi, -1.22%; in experiment [4], 2.05%; in [5] it was 12.7%. Also, the Percent Effect is 24.4% in the experiment filed under Homo sapiens, 3.35% in [6], 10.8% in [7] and -3.72% in experiment [8].

For `CC(C)NC(=O)C1CN(C(=O)Nc2ccccc2)CC12CCOCC2` (stereo not given), the Percent Effect was -8.24% in [1]; 3.9% in experiment [2]; -2.62% in experiment [3]; -3.02% with Trypanosoma cruzi; 1.22% in experiment [4]; 22.9% in experiment [5]. Also, the Percent Effect in the experiment filed under Homo sapiens was 14.5%; in experiment [6], 6.84%; in experiment [7] it was 2.56%; in experiment [8], -3.13%.

`CCn1ncc(Br)c1CN(C)S(=O)(=O)c1ccc(C)cc1`: the Percent Effect in experiment [1] was 0.567%; in experiment [2], 6.67%; in [3], -0.565%; with Trypanosoma cruzi, 3.35%; in [4], 6.2%; in experiment [5], 15.3%. Besides, the Percent Effect in the experiment listed under Homo sapiens is 14%; in [6], 4.23%; in experiment [7], 10%; in experiment [8], -22%.

In the case of `Cn1ccnc1CN1CCN(Cc2noc(-c3ccccc3)n2)CC1`, the Percent Effect is -3.61% in experiment [1]; 10.7% in experiment [2]; -0.35% in experiment [3]; -6.02% in the experiment with Trypanosoma cruzi; 3.99% in [4]; 7.55% in [5]. Also, the Percent Effect in the experiment filed under Homo sapiens is 13.5%; in experiment [6], 3.68%; in experiment [7] it was 7.69%; in [8] it was -9.67%.

(Values after ChEMBL document CHEMBL3988442, “University of Dundee, Small-Polar-MMV Screening Library” (2021).)
